The target in assay [1] is Estrogen-related receptor gamma (Homo sapiens) (UniProt P62508). The assay is described as follows: ATG_ERRg_TRANS: Attagene TRANS-FACTORIAL HepG2 Assay for human Estrogen-Related Receptor gamma (ERRg) (AID 2282977; active = hit-call score of the fitted dose curve at least 0.9, where 1 is the maximum;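 also: hits increase reporter signal over DMSO so potencies reflect activators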). The note with it: HepG2 Attagene TRANS reporter, ERRg transactivation. The method in brief:
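Induction of reporter transcripts through a chimeric NR-Gal4 protein is quantified in transfected human HepG2 liver cells after 24 h chemical exposure, using RT-PCR with capillary electrophoresis detection and DMSO as baseline.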

The target in assay [2] is Oxysterols receptor LXR-alpha (Homo sapiens) (UniProt Q13133). The experiment in a line: ATG_LXRa_TRANS: Attagene TRANS-FACTORIAL HepG2 Assay for human Liver X Receptor alpha (LXRa) (AID 2282980; active = hit-call score of the fitted dose curve at least 0.9, where 1 is the maximum). The note with it: HepG2 Attagene TRANS reporter, LXRa transactivation. The method in brief: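 HepG2 cells transiently transfected with GAL4-UAS reporter units for chimeric NR-Gal4 proteins, exposed to chemicals for 24 h. Reporter mRNA quantified by RT-PCR and capillary electrophoresis; gain of signal fitted relative to DMSO.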
Sequence of Oxysterols receptor LXR-alpha (Homo sapiens) (Q13133 whole entry, looked up, the tested form may be a part): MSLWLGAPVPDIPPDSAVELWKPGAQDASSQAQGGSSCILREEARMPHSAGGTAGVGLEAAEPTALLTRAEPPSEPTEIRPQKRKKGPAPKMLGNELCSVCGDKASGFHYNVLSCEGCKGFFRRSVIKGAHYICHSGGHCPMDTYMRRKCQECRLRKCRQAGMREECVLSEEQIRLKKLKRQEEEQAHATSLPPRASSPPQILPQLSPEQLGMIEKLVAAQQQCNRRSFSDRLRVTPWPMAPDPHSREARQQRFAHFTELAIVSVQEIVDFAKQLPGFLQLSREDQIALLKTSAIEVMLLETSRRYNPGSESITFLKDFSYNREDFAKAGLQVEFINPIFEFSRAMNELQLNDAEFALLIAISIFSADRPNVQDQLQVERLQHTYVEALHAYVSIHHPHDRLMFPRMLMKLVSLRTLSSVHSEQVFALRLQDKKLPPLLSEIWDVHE

Assay [3] addresses Oxysterols receptor LXR-beta (Homo sapiens) (UniProt P55055). The experiment in a line: ATG_LXRb_TRANS: Attagene TRANS-FACTORIAL HepG2 Assay for human Liver X Receptor beta (LXRb) (AID 2282981; active = hit-call score of the fitted dose curve at least 0.9, where 1 is the maximum). Conditions: HepG2 Attagene TRANS GAL4-LXRb reporter, mRNA. The essentials:
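Measures induction of a Gal4-driven reporter transcript in HepG2 cells expressing an exogenous LXRb-Gal4 fusion. Cells are exposed to compound for 24 h before RNA isolation and RT-PCR with capillary electrophoresis detection.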

For assay [4], the target named is Nuclear receptor subfamily 4 group A member 2 (Homo sapiens) (UniProt P43354). The assay is described as follows: ATG_NURR1_TRANS: Attagene TRANS-FACTORIAL HepG2 Assay for human Nuclear Receptor Related Protein 1 (NURR1) (AID 2282985; active = hit-call score of the fitted dose curve at least 0.9, where 1 is the maximum). Conditions: HepG2 Attagene TRANS reporter, mRNA readout. The essentials: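 Chimeric NR-Gal4 fusion activity measured in HepG2 after 24 h treatment. Reporter transcripts detected by RT-PCR and capillary electrophoresis fluorescence; positive-direction curve fitting against DMSO.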

For assay [5], the target named is Transcriptional activator Myb (Homo sapiens) (UniProt P10242). The experiment in a line: ATG_Myb_CIS: Attagene CIS-FACTORIAL HepG2 Assay for human Myeloblastosis (Myb) Proto-Oncogene Transcription Factor (AID 2282986). The note with it: HepG2 Attagene CIS-FACTORIAL Myb reporter transcription; actives raise or lower the signal. The essentials:
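HepG2 cells were transiently transfected with cis-regulated multiple reporter transcription units reflecting endogenous Myb activity, then exposed to compound for 24 hours. Reporter mRNA was measured by RT-PCR with capillary electrophoresis; bidirectional fitting versus DMSO baseline.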

In assay [6] the target is Nuclear respiratory factor 1 (Homo sapiens) (UniProt Q16656). The experiment in a line: ATG_NRF1_CIS: Attagene CIS-FACTORIAL HepG2 Assay for human Nuclear Respiratory Factor 1 (NRF1) Orphan Gene (AID 2282987). Conditions: HepG2 NRF1 cis-element reporter, Attagene multiplex; actives raise or lower the signal. The method in brief:
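HepG2 cells transiently transfected with multiple reporter transcription units under cis-regulatory promoter control, so endogenous transcription-factor activity is read. After 24 h compound exposure, reporter mRNA quantified by RT-PCR, fluorescent labelling, HpaI digestion and capillary electrophoresis; bidirectional fitting versus DMSO.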

Assay [7] is described as follows: ATG_Oct_MLP_CIS: Attagene CIS-FACTORIAL HepG2 Assay for human Octamer-Binding Transcription Factor (Oct) (AID 2282993). Conditions: HepG2 Attagene cis-factorial Oct reporter, mRNA; actives raise or lower the signal. The method in brief: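 HepG2 cells transiently transfected with cis-promoter-driven multiplexed reporter transcription units, dosed for 24 h. Reporter mRNA quantified by RT-PCR, fluorescent labelling, HpaI digestion and capillary electrophoresis; bidirectional fits versus DMSO baseline.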

Assay [8] concerns the target Cellular tumor antigen p53 (Homo sapiens) (UniProt P04637). The assay is described as follows: ATG_p53_CIS: Attagene CIS-FACTORIAL HepG2 Assay for human p53 Transcription Factor (AID 2282994). Conditions: HepG2 p53 cis-element reporter, Attagene mRNA; actives raise or lower the signal. The essentials:
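Read-out: reporter mRNA by RT-PCR plus capillary electrophoresis with fluorescence detection. Human HepG2 liver cells carried transfected multi-reporter cis-element constructs, dosed 24 h. Gain or loss of signal fitted bidirectionally against DMSO control.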

Assay [9] in a line: BSK_3C_TissueFactor: BioMAP Diversity Plus: 3C Assay for Tissue Factor Biomarker Activity (AID 2282997). Conditions: BioMAP 3C HUVEC, tissue factor biomarker readout; actives raise or lower the signal. The method in brief:
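Tissue Factor measured by ELISA, 24 h after treatment of primary HUVEC in the BioMAP 3C setting.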

Assay [10] in a line: BSK_3C_uPAR: BioMAP Diversity Plus: 3C Assay for Urokinase-type plasminogen activator receptor (uPAR) Biomarker Activity (AID 2282998). Conditions: BioMAP 3C HUVEC, uPAR biomarker ELISA; actives raise or lower the signal. The essentials: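 Human umbilical vein endothelial primary cells were exposed to test chemical for 24 h. Cell-surface uPAR was then quantified by ELISA, and responses were fitted bidirectionally against DMSO as negative control and baseline.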
On the technique in general: In an ELISA, binding on a coated surface is turned into a signal by an enzyme label.

Assay [11] in a line: BSK_3C_VCAM1: BioMAP Diversity Plus: 3C Assay for Vascular cell adhesion molecule 1 (VCAM1) Biomarker Activity (AID 2282999). Conditions: BioMAP 3C HUVEC, VCAM1 ELISA, cytokine-stimulated; actives raise or lower the signal. The essentials:
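Vascular primary endothelium (human umbilical vein) was exposed to chemicals and assayed 24 h later. VCAM-1 levels came from ELISA, with DMSO serving as baseline for bidirectional fitting.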

Assay [12] deals with Hepatocyte nuclear factor 4-alpha (Homo sapiens) (UniProt P41235). The assay is described as follows: ATG_HNF4a_TRANS: Attagene TRANS-FACTORIAL HepG2 Assay for human Hepatocyte Nuclear Factor 4 alpha (HNF4a) (AID 2282982; active = hit-call score of the fitted dose curve at least 0.9, where 1 is the maximum). Conditions: HepG2 HNF4a transactivation reporter, mRNA readout. The essentials: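 In this trans-factorial format, a chimeric HNF4a-GAL4 fusion drives a GAL4-UAS reporter in transfected HepG2 liver cells. After 24 h treatment, reporter mRNA induction is measured by RT-PCR with capillary electrophoresis, relative to DMSO.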
Sequence of Hepatocyte nuclear factor 4-alpha (Homo sapiens) (P41235 whole entry, looked up, the tested form may be a part): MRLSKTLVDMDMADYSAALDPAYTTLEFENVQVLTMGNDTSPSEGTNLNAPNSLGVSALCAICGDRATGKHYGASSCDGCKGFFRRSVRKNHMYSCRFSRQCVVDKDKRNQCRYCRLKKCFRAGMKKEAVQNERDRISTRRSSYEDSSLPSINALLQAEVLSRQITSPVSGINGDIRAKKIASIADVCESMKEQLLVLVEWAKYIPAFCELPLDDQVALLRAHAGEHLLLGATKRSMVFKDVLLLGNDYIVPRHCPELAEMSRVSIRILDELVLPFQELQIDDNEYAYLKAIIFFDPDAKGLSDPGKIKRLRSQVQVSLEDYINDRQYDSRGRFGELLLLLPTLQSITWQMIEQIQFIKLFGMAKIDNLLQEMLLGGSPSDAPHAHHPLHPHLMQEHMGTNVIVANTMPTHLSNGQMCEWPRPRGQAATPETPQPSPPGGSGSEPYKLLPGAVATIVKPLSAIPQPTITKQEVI

Assay [13] can be described thus: ATG_M_32_TRANS: Attagene TRANS-FACTORIAL HepG2 Assay for M32 Transcription Factor (Internal Marker) (AID 2282984; active = hit-call score of the fitted dose curve at least 0.9, where 1 is the maximum;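 also: transcript level of a background control reporter unit measured by RT-PCR and capillary electrophoresis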). The note with it: HepG2 Attagene TRANS M32 internal marker reporter. The essentials:
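After 24 h dosing of transfected HepG2 cells, total RNA was reverse-transcribed, reporter sequences PCR-amplified, 6-FAM labelled by primer extension and HpaI-digested before capillary electrophoresis. Signal increase over DMSO was fitted.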

Assay [14] in a line: ATG_NRF2_ARE_CIS: Attagene CIS-FACTORIAL HepG2 Assay for human Nuclear Factor Erythroid 2 Related Factor 2 (NFR2) response to Antioxidant Response Elements (ARE) (AID 2282992). Conditions: HepG2 Attagene ARE/NRF2 reporter, transcription factor activity; actives raise or lower the signal. The method in brief: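 Readout: reporter mRNA quantified by RT-PCR plus FAM-labelled primer extension, HpaI digestion and capillary electrophoresis, 24 h after dosing transfected HepG2 cells. Gain or loss of signal is fitted bidirectionally against DMSO baseline.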

The target of assay [15] is Glucocorticoid receptor (Homo sapiens) (UniProt P04150). The experiment in a line: ATG_GR_TRANS: Attagene TRANS-FACTORIAL HepG2 Assay for human Glucocorticoid Receptor (GR) (AID 2282978; active = hit-call score of the fitted dose curve at least 0.9, where 1 is the maximum;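 also: activators score as hits since higher reporter transcript over DMSO is fitted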). Conditions: HepG2 Attagene TRANS GR reporter, mRNA transcription. The essentials:
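HepG2 cells transiently transfected with multiplexed reporter units in which chimeric NR-GAL4 proteins drive GAL4-UAS reporters; 24 h compound exposure. Reporter mRNA measured by RT-PCR, 6-FAM labelling, HpaI digestion and capillary electrophoresis; gain-of-signal fitted versus DMSO.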

Assay [16] in a line: ATG_NFI_CIS: Attagene CIS-FACTORIAL HepG2 Assay for human Nuclear Factor I (NFI) (AID 2282989). Conditions: HepG2 cis-regulatory reporter, NFI response element transcription; actives raise or lower the signal. The method in brief:
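HepG2 cells transiently transfected with cis-element-driven multiplexed reporter transcription units, dosed for 24 h. Reporter mRNA quantified by RT-PCR, fluorescent labelling, HpaI digestion and capillary electrophoresis; bidirectional fit versus DMSO baseline.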

Assay [17] addresses Myc proto-oncogene protein (Homo sapiens) (UniProt P01106). The assay is described as follows: ATG_Myc_CIS: Attagene CIS-FACTORIAL HepG2 Assay for human Myelocytomatosis (Myc) Proto-Oncogene Transcription Factor (AID 2282990). Conditions: HepG2, Attagene cis-reporter transcription factor activity; actives raise or lower the signal. The method in brief: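 Multiplexed cis-reporter transcription in HepG2 cells after 24 h chemical treatment. Reporter mRNA measured by RT-PCR and capillary electrophoresis fluorescence; activity fitted bidirectionally against DMSO control.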

Assay [18] in a line: ATG_M_06_TRANS: Attagene TRANS-FACTORIAL HepG2 Assay for M06 Transcription Factor (Internal Marker) (AID 2282983; active = hit-call score of the fitted dose curve at least 0.9, where 1 is the maximum). The note with it: HepG2 Attagene TRANS M06 internal marker reporter. The method in brief:
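mRNA levels of a reporter transcript, quantified as FAM fluorescence on capillary electrophoresis, served as readout. HepG2 cells expressing exogenous GAL4-chimera reporter constructs were exposed for 24 h. Gain of signal over DMSO was evaluated.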

Assay [19] has as its target Bile acid receptor (Homo sapiens) (UniProt Q96RI1). The assay is described as follows: ATG_FXR_TRANS: Attagene TRANS-FACTORIAL HepG2 Assay for Farnesoid X Receptor (FXR) (AID 2282979; active = hit-call score of the fitted dose curve at least 0.9, where 1 is the maximum;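 also: hits raise reporter mRNA above DMSO so AC50 marks FXR activation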). Conditions: HepG2 Attagene TRANS FXR-GAL4 reporter transcription. The method in brief: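 HepG2 cells were transiently transfected with GAL4-UAS reporters driven by chimeric NR-Gal4 proteins and dosed for 24 h. Reporter mRNA was quantified by RT-PCR, fluorescent labelling, HpaI digestion and capillary electrophoresis, with gain of signal scored versus DMSO.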

Inconclusive results are not listed. The source made the active and inactive calls. The calls were made as follows, unless noted: active = hit-call score of the fitted dose curve at least 0.9, where 1 is the maximum; inactive = score below 0.9.

Sequence of Cellular tumor antigen p53 (Homo sapiens) (P04637 whole entry, looked up): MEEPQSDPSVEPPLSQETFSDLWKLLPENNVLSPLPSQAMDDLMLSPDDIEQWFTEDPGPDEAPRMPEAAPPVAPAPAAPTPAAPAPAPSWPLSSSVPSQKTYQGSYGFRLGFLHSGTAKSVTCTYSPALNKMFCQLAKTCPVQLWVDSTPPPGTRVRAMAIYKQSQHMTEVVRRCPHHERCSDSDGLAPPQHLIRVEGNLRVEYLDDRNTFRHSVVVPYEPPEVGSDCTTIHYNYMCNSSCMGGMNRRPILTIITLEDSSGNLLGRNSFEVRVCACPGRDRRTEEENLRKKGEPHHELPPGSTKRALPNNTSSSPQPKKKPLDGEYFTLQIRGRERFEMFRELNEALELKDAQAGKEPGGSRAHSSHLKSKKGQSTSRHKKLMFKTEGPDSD
Sequence of Bile acid receptor (Homo sapiens) (Q96RI1 whole entry, looked up, the tested form may be a part): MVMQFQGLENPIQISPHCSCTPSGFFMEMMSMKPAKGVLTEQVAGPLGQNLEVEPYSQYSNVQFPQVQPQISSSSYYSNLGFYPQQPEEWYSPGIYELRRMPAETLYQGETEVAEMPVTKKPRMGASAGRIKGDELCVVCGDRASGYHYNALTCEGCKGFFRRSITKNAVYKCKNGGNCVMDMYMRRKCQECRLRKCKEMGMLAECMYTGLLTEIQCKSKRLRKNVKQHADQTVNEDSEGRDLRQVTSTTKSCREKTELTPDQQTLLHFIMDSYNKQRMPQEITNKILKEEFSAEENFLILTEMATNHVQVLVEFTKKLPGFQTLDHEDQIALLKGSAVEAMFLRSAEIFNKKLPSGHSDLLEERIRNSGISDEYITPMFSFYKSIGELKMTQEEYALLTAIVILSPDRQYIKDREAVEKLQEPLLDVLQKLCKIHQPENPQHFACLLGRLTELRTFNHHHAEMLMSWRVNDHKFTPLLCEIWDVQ
Sequence of Nuclear respiratory factor 1 (Homo sapiens) (Q16656 whole entry, looked up): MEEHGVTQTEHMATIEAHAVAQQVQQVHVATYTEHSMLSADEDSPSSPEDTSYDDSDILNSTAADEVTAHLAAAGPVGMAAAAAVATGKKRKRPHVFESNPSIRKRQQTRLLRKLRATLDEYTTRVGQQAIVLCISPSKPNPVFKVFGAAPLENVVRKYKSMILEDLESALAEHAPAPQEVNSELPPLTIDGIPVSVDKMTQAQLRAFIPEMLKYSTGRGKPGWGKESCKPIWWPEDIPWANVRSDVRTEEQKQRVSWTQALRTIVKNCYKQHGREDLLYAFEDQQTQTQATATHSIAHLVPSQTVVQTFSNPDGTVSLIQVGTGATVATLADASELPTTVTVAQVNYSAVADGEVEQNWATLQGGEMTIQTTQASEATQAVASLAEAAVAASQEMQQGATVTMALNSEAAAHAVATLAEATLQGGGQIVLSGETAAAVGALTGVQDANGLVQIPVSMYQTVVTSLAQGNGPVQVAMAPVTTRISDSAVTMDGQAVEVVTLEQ
Sequence of Transcriptional activator Myb (Homo sapiens) (P10242 whole entry, looked up): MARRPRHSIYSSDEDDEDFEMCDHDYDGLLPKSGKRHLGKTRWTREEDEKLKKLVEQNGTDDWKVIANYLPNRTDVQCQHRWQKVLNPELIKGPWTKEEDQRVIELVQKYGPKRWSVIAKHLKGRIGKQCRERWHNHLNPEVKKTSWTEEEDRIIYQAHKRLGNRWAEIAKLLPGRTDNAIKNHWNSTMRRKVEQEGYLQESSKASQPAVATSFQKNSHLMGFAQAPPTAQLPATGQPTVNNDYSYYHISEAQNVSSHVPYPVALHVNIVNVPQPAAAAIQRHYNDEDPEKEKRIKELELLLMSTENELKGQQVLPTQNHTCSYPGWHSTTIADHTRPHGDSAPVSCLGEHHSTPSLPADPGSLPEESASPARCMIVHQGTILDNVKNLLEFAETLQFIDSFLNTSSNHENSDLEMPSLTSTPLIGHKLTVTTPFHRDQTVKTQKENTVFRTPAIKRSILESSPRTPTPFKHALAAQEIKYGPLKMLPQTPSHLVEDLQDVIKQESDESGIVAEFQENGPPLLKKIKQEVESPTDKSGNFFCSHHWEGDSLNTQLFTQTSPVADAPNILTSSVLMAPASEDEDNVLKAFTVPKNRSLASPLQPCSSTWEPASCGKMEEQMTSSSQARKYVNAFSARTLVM
Sequence of Oxysterols receptor LXR-beta (Homo sapiens) (P55055 whole entry, looked up, the tested form may be a part): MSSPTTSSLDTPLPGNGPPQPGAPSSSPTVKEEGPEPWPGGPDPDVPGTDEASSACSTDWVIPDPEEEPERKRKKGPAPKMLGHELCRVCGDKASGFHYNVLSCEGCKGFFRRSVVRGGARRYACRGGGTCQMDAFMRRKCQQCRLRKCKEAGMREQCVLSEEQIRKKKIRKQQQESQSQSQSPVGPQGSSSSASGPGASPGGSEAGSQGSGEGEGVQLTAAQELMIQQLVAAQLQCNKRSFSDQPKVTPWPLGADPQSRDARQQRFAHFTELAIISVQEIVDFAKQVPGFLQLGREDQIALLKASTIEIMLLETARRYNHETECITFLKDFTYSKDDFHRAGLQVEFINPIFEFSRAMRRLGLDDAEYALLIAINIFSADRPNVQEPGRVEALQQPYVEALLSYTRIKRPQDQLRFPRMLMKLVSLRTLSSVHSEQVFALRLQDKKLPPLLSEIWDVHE
Sequence of Myc proto-oncogene protein (Homo sapiens) (P01106 whole entry, looked up): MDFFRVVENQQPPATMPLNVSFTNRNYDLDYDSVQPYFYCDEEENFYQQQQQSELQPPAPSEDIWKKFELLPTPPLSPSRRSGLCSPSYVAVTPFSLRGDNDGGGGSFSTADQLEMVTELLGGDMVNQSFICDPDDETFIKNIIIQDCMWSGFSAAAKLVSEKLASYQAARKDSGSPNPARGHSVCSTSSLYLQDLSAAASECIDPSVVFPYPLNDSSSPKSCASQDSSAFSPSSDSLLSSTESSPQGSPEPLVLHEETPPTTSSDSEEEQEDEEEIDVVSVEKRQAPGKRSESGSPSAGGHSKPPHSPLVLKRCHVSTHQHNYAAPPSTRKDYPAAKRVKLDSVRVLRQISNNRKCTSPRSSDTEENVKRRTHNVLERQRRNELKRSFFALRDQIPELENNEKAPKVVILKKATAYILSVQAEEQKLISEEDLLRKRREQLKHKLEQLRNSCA
Sequence of Glucocorticoid receptor (Homo sapiens) (P04150 whole entry, looked up, the tested form may be a part): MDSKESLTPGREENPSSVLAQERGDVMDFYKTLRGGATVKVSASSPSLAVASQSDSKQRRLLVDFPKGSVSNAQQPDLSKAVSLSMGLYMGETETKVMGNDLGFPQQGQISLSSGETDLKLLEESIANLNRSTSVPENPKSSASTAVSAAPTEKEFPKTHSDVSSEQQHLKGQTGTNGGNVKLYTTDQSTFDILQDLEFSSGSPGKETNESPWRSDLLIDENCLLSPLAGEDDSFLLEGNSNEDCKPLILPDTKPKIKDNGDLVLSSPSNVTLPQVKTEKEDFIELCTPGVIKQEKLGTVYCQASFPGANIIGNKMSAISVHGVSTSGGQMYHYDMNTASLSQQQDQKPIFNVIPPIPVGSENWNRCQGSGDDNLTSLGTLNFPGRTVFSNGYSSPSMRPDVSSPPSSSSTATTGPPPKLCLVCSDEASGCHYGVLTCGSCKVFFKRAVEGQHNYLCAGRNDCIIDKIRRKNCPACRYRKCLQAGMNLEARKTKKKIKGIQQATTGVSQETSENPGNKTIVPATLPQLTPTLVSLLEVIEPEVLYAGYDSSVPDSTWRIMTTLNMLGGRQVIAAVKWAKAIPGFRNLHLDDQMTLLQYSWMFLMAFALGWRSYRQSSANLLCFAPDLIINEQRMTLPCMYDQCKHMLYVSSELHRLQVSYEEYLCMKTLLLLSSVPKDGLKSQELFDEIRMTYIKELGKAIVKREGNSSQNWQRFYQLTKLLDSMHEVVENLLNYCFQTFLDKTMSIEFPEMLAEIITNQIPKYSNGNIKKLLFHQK

Consider `CCC(C)(C)C(=O)OC1=C(c2ccc(Cl)cc2Cl)C(=O)OC12CCCCC2`, for which the compound was called inactive in assay [1], in [2], in assay [3], in assay [4], in assay [5] and in [6]. Besides, the outcome in assay [7] and in assay [8] was inactive. In addition, the AC50 in [9] is 13.4 µM (active); in assay [10], 33.9 µM (active); in [11], 24.7 µM (active).

Consider `O=C1c2ccccc2C(=O)N1SC(Cl)(Cl)Cl`, for which the compound was classed as inactive in assay [3], in assay [12], in assay [13], in assay [4], in [5] and in assay [6]. In addition, the call in assay [7], in [8], in [9], in assay [10] and in assay [11] was inactive. In assay [14], the AC50 is 14.8 µM (active).

Consider `Clc1ccccc1-c1nnc(-c2ccccc2Cl)nn1`, for which the result in assay [3], in [12], in assay [13], in assay [4], in assay [5] and in [6] was inactive. Also, the call in assay [7], in assay [9], in [10] and in [11] was inactive.

For the compound `CNC(=O)Oc1ccccc1OC(C)C`, the result in assay [15], in [3], in [4], in assay [5], in [6] and in assay [16] was inactive. Besides, the result in assay [17], in assay [7], in [8], in assay [9], in assay [10] and in [11] was inactive.

`COC(=O)c1ccccc1S(=O)(=O)NC(=O)N(C)c1nc(C)nc(OC)n1`: the compound was called inactive in assay [3], in assay [12], in [18], in [4], in [5] and in assay [6]. In addition, the outcome in assay [17], in [7], in assay [8], in assay [9], in [10] and in [11] was inactive.

Turning to `N#Cc1c(Cl)c(Cl)c(Cl)c(C#N)c1Cl`, the compound was classed as inactive in assay [15], in assay [19], in assay [2], in [3], in assay [12] and in [5]. In addition, the compound was classed as inactive in assay [6], in assay [17] and in [8]. The AC50 in assay [14] is 0.0739 µM (active); in [7] it was 0.143 µM (active); in assay [9], 1.37 µM (active); in assay [10], 1.8 µM (active); in assay [11], 1.06 µM (active).

For `COc1nn(CSP(=S)(OC)OC)c(=O)s1`, the compound was called inactive in assay [15], in assay [19], in assay [2], in [3], in [18] and in assay [13]. Besides, the compound was classed as inactive in [5], in [6], in assay [8], in [9], in assay [10] and in assay [11]. In assay [7], the AC50 is 18 µM (active).

As for `O=[N+]([O-])/N=C1\NCCN1Cc1ccc(Cl)nc1`, the outcome in [15], in [19], in assay [2], in [3], in [13] and in [4] was inactive. Also, the call in assay [5], in [6], in assay [14], in assay [7], in assay [9] and in [10] was inactive. Moreover, the result in [11] was inactive.

What is called AC50 is the concentration giving half of the maximal activity seen.

(Values after PubChem BioAssay (EPA / NIEHS).)
